# MK inhibit: S. pneumoniae mevalonate kinase inhibition. inhibition, % at 10 µM. AID 555. purified MK, PK/LDH-coupled NADH absorbance 340 nm. 65,000 tested, 0.48% active;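 active = ranked among the strongest by inhibition in the single 10 µM screen, a fixed top-ranked set picked for dose follow-up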
# Abs 340nm: compounds absorbing at 340 nm; 65,000 tested, under 10 active; fold change at 10 µM; compound absorbance at 340 nm, fold over control;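 active = at 10 µM dose, initial 340 nm absorbance at least 2 fold that of control wells; inactive = change under 2 fold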;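 also: initial absorbance extrapolated from kinetic A340 decline of NADH oxidation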
# NADH enzymes: blocks coupling enzymes of NAD/NADH assays. coupled PK/LDH NADH assays, four targets. IC50, µM (series often up to 10 µM), for the others: top-dose inhibition. 65,000 tested, 0.02% active. AID 774;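 active = single-dose screening hits from any of four coupled enzyme assays that gave an IC50 when retested across doses; inconclusive = no clear call, values can overlap the other calls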;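 also: the DPM-DC format reads NADH fluorescence rather than 340 nm absorbance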
# PMK inhibit: inhibitors of Streptococcus pneumoniae phosphomevalonate kinase | AID 539 | purified PMK, PK/LDH-coupled NADH absorbance 340 nm | inhibition, % at 10 µM | 65,000 tested, 0.49% active;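 active = top-ranked compounds by inhibition in the single 10 µM screen, taking a fixed number of the strongest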;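 also: 0% = full reaction with DMSO carrier and 100% = background rate without enzyme reaction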
# Spn DPM-DC inh: inhibitors of Streptococcus pneumoniae diphosphomevalonate decarboxylase. calls only at 10 µM. purified DPM-DC, PK/LDH coupled NADH fluorescence. 65,000 tested, 0.49% active. AID 556;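 active = the 320 compounds with the highest percent inhibition in the single-dose primary screen, excluding strongly autofluorescent ones, cut at about 32% in these data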;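 also: kinetic rate of NADH fluorescence loss reporting ADP formed by the decarboxylase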
# Autofluor 339: intrinsic fluorescence of library compounds, ex339/em460 – biochemical, MLSMR library, data from DPM-DC assay, artefact control, profiling panel; fluorescence fold increase at 10 µM; compound autofluorescence, ex339/em460 nm, NADH buffer; stronger effect = higher value; 1 = no-compound wells, NADH background; 65,000 tested, 5.5% active;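 active = at 10 µM, mean starting fluorescence two-fold or more over control wells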;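 also: signal is the first read of a kinetic run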
# An asterisk follows results filed as active; i = inactive; ? = inconclusive; / = no result shown; + = active, no number. Sampled rows, rich in hits. Any-hit rate of the full collection: about 6.5%.
SMILES,MK inhibit,Abs 340nm,NADH enzymes,PMK inhibit,Spn DPM-DC inh,Autofluor 339
COc1ccc(N(CC(O)Cn2nnc3ccccc32)S(=O)(=O)c2ccc(C)cc2)cc1 (stereo not given),5.0,0.99,2.0%,0.0,i,1.09
CC(C(=O)O)C1SC(=O)NC1=O (stereo not given),0.0,1.04,0.0%,0.0,i,1.02
Cc1cc(C)c2cc(CN(CCO)C(c3nnnn3Cc3ccc(F)cc3)C(C)C)c(=O)[nH]c2c1 (stereo not given),0.0,1.1,0.0%,0.0,i,1.26
CNC(=O)CN(C#N)c1nc(N(C)C)nc(N(C)C)n1,11.0,1,3.0%,5.0,i,1.02
O=c1[nH]c(=O)n(Cc2ccco2)c2c1C(C(F)(F)F)(C(F)(F)F)N=C(C1CCCCC1)N2,5.0,1.08,5.0%,0.0,i,2.11*
COc1ccc2[nH]c(=O)c(CN(Cc3ccccc3)Cc3nnnn3CC3CCCO3)cc2c1 (stereo not given),12.0,1.05,13.0%,10.0,i,2.32*
CC(C)C(=O)Nc1ccc(-c2nc3cccnc3o2)cc1,7.0,1.15,4.0%,12.0,/,2.45*
COC(=O)c1[nH]c2ccc(C)cc2c1NC(=O)CN1CCCC(C)(C)C1,11.0,1,5.0%,9.0,i,1.77
O=C1CC(c2ccc(F)c(Br)c2)C2=C(CCCC2=O)N1 (stereo not given),3.0,0.98,3.0%,7.0,i,1.05
COC(=O)c1ccc(NC(=O)C2CCCN(S(=O)(=O)c3cnc[nH]3)C2)cc1 (stereo not given),0.0,1.06,1.0%,3.0,i,1.07
CCCc1[nH]nc2c1C(c1ccc(OC)c(Cn3nnc4ccccc43)c1)C(C#N)=C(N)O2 (stereo not given),51.0*,0.98,22.0%,10.0,i,1.1
COc1cccc(CN2CCN(c3cccc(C(F)(F)F)c3)CC2)c1OC,4.0,1.03,1.0%,0.0,i,1.06
CCC(CC)C(=O)Nc1nnc(-c2cccs2)s1,0.0,1.03,13.0%,17.0,i,2.62*
O=C(CCCc1c[nH]c2ccccc12)N1CCN(S(=O)(=O)c2cccs2)CC1,0.0,1,4.0%,11.0,i,1.04
CCOc1ccc2[nH]c(=O)c(CN(Cc3ccco3)Cc3nnnn3Cc3ccccc3)cc2c1,9.0,1.06,4.0%,1.0,i,2.01*
CCOC(=O)/C(N=O)=C(\O)C1CCN(C(=O)OCC)CC1,0.0,1.01,6.0%,18.0,i,1.09
CCCc1cc(=O)oc2cc(OCC(=O)OC)cc(OCC(=O)OC)c12,3.0,1.02,3.0%,2.0,/,2.1*
CCOC(=O)c1cc(-c2ccco2)nc2c1c(C)nn2CCC#N,2.0,1.04,2.0%,12.0,/,2.43*
COc1ccc(N2CCN(C(=O)CC3NC4CCCCC4NC3=O)CC2)cc1 (stereo not given),8.0,1.01,4.0%,3.0,i,1.06
CN1CCc2c(C#N)c(N3CCCCC3)nc(N3CCOCC3)c2C1,4.0,1.12,6.0%,1.0,i,1.58
COc1ccc(-c2cc(C(F)F)n3ncc(C(=O)N4CCN(C(=O)c5ccco5)CC4)c3n2)cc1,11.0,1.1,14.0%,17.0,/,2.06*
CC(C)c1ccccc1OCCNS(C)(=O)=O,1.0,1.07,0.0%,0.0,i,1.07
CCN(CC)S(=O)(=O)c1ccc(C(=O)OCn2nnc3ccccc3c2=O)cc1,8.0,1,8.0%,12.0,i,1.03
CN1CCCc2cc3c(C(F)(F)F)cc(=O)oc3nc21,4.0,1.04,5.0%,5.0,/,2.21*
COCCCn1c(-c2ccccc2)nc2ccccc2c1=O,2.0,1.03,1.0%,0.0,i,1.1
SMILES,MK inhibit,Abs 340nm,NADH enzymes,PMK inhibit,Spn DPM-DC inh,Autofluor 339
CCc1c(C)c2ccc(OCC(N)=O)cc2oc1=O,1.0,1.16,1.0%,0.0,/,3.67*
c1cncc(-c2nnc(-c3cccs3)o2)c1,11.0,1.02,6.0%,8.0,i,2.26*
COc1cc2cc(CN(Cc3nnnn3Cc3ccccc3)CC3CCCO3)c(=O)[nH]c2cc1OC (stereo not given),13.0,1.08,18.0%,15.0,i,3.26*
N#Cc1cc2c(=O)n3ccccc3nc2n(CCCn2ccnc2)c1=N,3.0,1.03,8.0%,14.0,i,1.73
CCOc1ccc(C2C=C(c3ccccc3)Nc3ncnn32)cc1 (stereo not given),10.0,1.06,9.0%,8.0,/,2.36*
COC(=O)c1ccc(OCC(=O)Nc2nn(-c3ccccc3)nc2C(N)=O)cc1,14.0,1.02,15.0%,12.0,i,2.23*
CN(C)CCCN1C(=O)C(=O)/C(=C(/O)c2ccc3c(c2)OCCO3)C1c1ccccn1 (stereo not given),5.0,1.09,5.0%,10.0,i,1.12
Nc1nc2c3ccccc3nc(C3CC3)n2n1,9.0,1.01,3.0%,0.0,i,1.22
Cc1ccc(-c2csc(/C(C#N)=C(\O)CN3CCN(C(=O)c4ccco4)CC3)n2)cc1,7.0,1.09,4.0%,6.0,i,0.99
Cc1cccn2c(=O)c3cc(C(=O)NCc4ccco4)c(=N)n(CCc4ccccc4)c3nc12,5.0,1.04,14.0%,23.0,/,3.78*
CCOC(=O)c1cc2c(=O)n3cccc(C)c3nc2n(CCOC)c1=NC(=O)c1ccncc1,4.0,0.98,6.0%,11.0,i,2.02*
COC(=O)C1=CN(C2CC2)C=C(C(=O)OC)C1c1ccc(C(=O)OC)cc1,0.0,1.07,2.0%,4.0,/,2.11*
c1coc(C2Nc3cccc4cccc(c34)N2)c1,12.0,1.08,12.0%,12.0,/,3.83*
Cc1cccc(-n2c(=O)[nH]c3c(C(N)=O)nc(CC(C)C)nc32)c1,0.0,1.04,5.0%,9.0,/,5.11*
CCn1c2ccccc2c2cc(CN3CCN(C(=O)c4ccco4)CC3)ccc21,54.0*,1.04,28.0%,30.0*,i,1.08
CCOC(=O)N1CCC(NC(=O)c2cnn3cccnc23)CC1,6.0,1.05,10.0%,5.0,i,2.15*
Cc1ccc(S(=O)(=O)/N=C(\CN2CCCCC2)N2CCOCC2)cc1,7.0,1.03,5.0%,8.0,i,1.03
Cc1ccc(OCCNC(=O)c2ccco2)cc1C,2.0,1.01,3.0%,6.0,i,1.12
C(=N\C(/N=C/c1ccco1)c1ccco1)/c1ccco1,0.0,1.03,3.0%,0.0,i,2.05*
O=c1oc2c3c4c(cc2cc1-c1nc2ccccc2[nH]1)CCCN4CCC3,21.0,0.9,11.0%,71.0*,/,2.12*
CCn1c(SCC(=O)Nc2cccc(C(C)=O)c2)nnc1C(C)C,0.0,1.02,35.0%,16.0,+,1.24
O=c1c2ccccc2ncn1Cc1nc2ccccc2s1,7.0,1.08,2.0%,0.0,i,1.08
OC1CN=C2CCCc3c2n(c2ccc(Cl)cc32)C1 (stereo not given),12.0,1.38,9.0%,6.0,/,3.83*
CCN1CCN(C(=O)Nc2cccc3ccccc23)CC1,6.0,1.01,2.0%,0.0,i,1.62
